Most compounds without a hit are left out; they make up all but 21% or so of the library.
Pf growth 48h = inhibits P. falciparum growth in the first generation, 48 h; P. falciparum luciferase growth in erythrocytes, 48 h; AID 504832; Potency, µM (series often up to 28.7 µM), for the others: at the highest dose activity change, negative = inhibition, usual class: inhibitors; hit rate 5.9% among 310,000; note: potency is the fitted concentration of half-maximal effect; % is set by controls: 0 for no effect and ±100 for the full control effect
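A one-generation exposure of luciferase-tagged malaria parasites in RPMI 1640/Albumax erythrocyte culture, 37 C and 5% CO2. Inhibition is inferred from decreased luminescence after adding detection reagent.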
Pf growth 96h = P. falciparum growth inhibition at 96 hours; P. falciparum luciferase reporter growth, 96 h; Potency, µM (titrated, usually from 28.7 µM), without a hit: at the highest dose activity change, negative = inhibition, hits mostly inhibitors; hit rate 6.9% among 320,000; note: potency is the fitted concentration of half-maximal effect; % is set by controls: 0 for no effect and ±100 for the full control effect
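Two parasite generations (96 h, 37 C, 5% CO2) of compound exposure in infected erythrocytes (0.05% parasitemia, 2% hematocrit). Luciferase-reporter P. falciparum; decreased luminescence indicates inhibited growth, aimed at apicoplast-acting delayed death.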
Shiga inhibitor = blocks Shiga toxin action in Vero cells; Vero cells, Shiga toxin protein synthesis inhibition reporter; inhibition, % at 38.7 µM; hit rate 9.2% among 290,000; AID 2315; in the data active = inhibition mostly above about 28%, no sharp cut-off; inactive = mostly below about 43%; note: 0% is about no effect
Cycloheximide cs = counter-screen hit for Shiga toxin inhibitors, cycloheximide; cell reporter, cycloheximide protein synthesis inhibition counterscreen; max response, %; hit rate 12% among 300,000; in the data active = max response mostly above about 13%, no sharp cut-off; inactive = mostly below about 14%; note: read at 38.3 µM for the half of the compounds with a filed dose; 0% is about no effect
NS1 inh = inhibitors of influenza NS1 protein function; hit rate 0.4% among 270,000; AID 2326; Potency, µM (titrated, usually from 46.1 µM), inactives show top-dose activity, positive = more growth; calls by dose curve; note: potency is the fitted concentration of half-maximal effect; actives are rising curves; nearly all actives have a fitted effect of over 50% in size
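A cell-based growth assay was used: compounds that relieve NS1-induced slow growth of budding yeast raise OD600. Assay medium was yeast nitrogen base with ammonium sulphate and -URA supplement, pH 6.0, with 2% galactose.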
Starred values were filed as active, the others as inactive; [ ] = dose if it differs, or a comment. Unless noted, calls come from the whole dose curve; as a rule, active = well fitted inhibition curve with a large enough effect; inconclusive = small, poorly fitted or top-dose-only effect, or another doubt; inactive = no such curve, though single readings can be large or run the other way.

What do the screens show for `CCCc1nc2oc3c(NCCCN(C)C)ncnc3c2c2c1CCCC2`?
Pf growth 48h: 9.3µM*; Pf growth 96h: 13µM*; Shiga inhibitor: -43; Cycloheximide cs: -6; NS1 inh: 2%

What do the screens show for `FC(F)Sc1ccc(-n2cc(-c3ccccc3)[n+]3c2CCC3)cc1`?
Pf growth 48h: 1.2µM*; Pf growth 96h: 0.66µM*; Shiga inhibitor: 15; Cycloheximide cs: -1; NS1 inh: inconclusive

What do the screens show for `O=C(CCCN1C(=O)c2ccccc2C1=O)Nc1c2c(nc3c1CCC3)CCC2`?
Pf growth 48h: inconclusive; Pf growth 96h: 0.47µM*; Shiga inhibitor: -11; Cycloheximide cs: -1; NS1 inh: 6%

What do the screens show for `O=C(CCS(=O)(=O)c1ccccc1)Nc1nccs1`?
Pf growth 96h: inconclusive; Shiga inhibitor: -6; Cycloheximide cs: 4; NS1 inh: 4%

How did CCN(CC)S(=O)(=O)c1ccc2oc(SCC(=O)NC3CC3)nc2c1 do in these assays?
Pf growth 48h: 11%; Pf growth 96h: 22%; Shiga inhibitor: -11; Cycloheximide cs: 2; NS1 inh: 5%

Results for COC(=O)/C=C1\SC(N)=NC1=O ?
Pf growth 48h: inconclusive; Pf growth 96h: inconclusive; Shiga inhibitor: -5; Cycloheximide cs: -3; NS1 inh: 6%

How did Cc1ccc(C(=O)NC(C(=O)NC2CCCC2)c2ccccc2)cc1 (stereo unspecified) do in these assays?
Pf growth 48h: 6%; Pf growth 96h: -3%; Shiga inhibitor: -1; Cycloheximide cs: -3; NS1 inh: 17%

Results for COc1ccc(NC(=O)CCN2C(=O)c3ccncc3C2=O)cc1OC ?
Pf growth 48h: -1%; Pf growth 96h: 17%; Shiga inhibitor: -1; Cycloheximide cs: -5; NS1 inh: 1%

What do the screens show for `CCOC(=O)c1cnc2ccc(C)cc2c1Nc1ccc(N2CCOCC2)cc1`?
Pf growth 48h: inconclusive; Pf growth 96h: 10µM*; Shiga inhibitor: -7; Cycloheximide cs: 6; NS1 inh: -26%

What do the screens show for `Cc1ccc(C(=O)CC(c2cccs2)S(=O)(=O)c2ccc(C)cc2)cc1` (stereo unspecified)?
Pf growth 48h: 57%; Pf growth 96h: 20%; Shiga inhibitor: 38; Cycloheximide cs: 23*; NS1 inh: 5%

Results for O=C(c1ccco1)N1CCN(C(=O)c2cc(-c3ccccc3)nc3ccccc23)CC1 ?
Pf growth 48h: -18%; Pf growth 96h: 87%; Shiga inhibitor: 13; Cycloheximide cs: 19*; NS1 inh: -1%

Results for COc1ccccc1N=Nc1c(C)[nH][nH]c1=O ?
Pf growth 48h: 36%; Pf growth 96h: 4%; Shiga inhibitor: 35; Cycloheximide cs: 11; NS1 inh: -6%

Results for COc1cc(OC)c(N2CC(C(=O)NCCC3=CCCCC3)CC2=O)cc1Cl (stereo unspecified) ?
Pf growth 48h: -27%; Pf growth 96h: inconclusive

What do the screens show for `O=C(NC(=S)Nc1cccnc1)c1cccc(Br)c1`?
Pf growth 48h: 11%; Pf growth 96h: 0%; Shiga inhibitor: 63*; Cycloheximide cs: 17*; NS1 inh: -39%

Results for O=C(CCn1nc(-c2ccc(Cl)cc2)ccc1=O)N1CCN(c2ccc(F)cc2)CC1 ?
Pf growth 48h: inconclusive; Pf growth 96h: 14%; Shiga inhibitor: -3; Cycloheximide cs: -4; NS1 inh: 8%

How did O=C(Nc1ccc2c(c1)nc1n2CCSC1)c1ccccc1 do in these assays?
Pf growth 48h: 5%; Pf growth 96h: -2%[5.75 µM]; Shiga inhibitor: 43*; Cycloheximide cs: 40*; NS1 inh: -11%

How did COc1ccc2c(c1)CC[C@@H]1[C@@H]2CC[C@]2(C)[C@@H](C(=O)O)C[C@@H]12 do in these assays?
Pf growth 48h: 5%; Pf growth 96h: -12%

Results for Cc1cc(C)n2nc(SCc3nnc(-c4ccccc4Br)o3)nc2n1 ?
Pf growth 48h: inconclusive; Pf growth 96h: inconclusive; Shiga inhibitor: -11; Cycloheximide cs: -2; NS1 inh: -3%

Results for O=C(COc1ccc2c(c1)OCO2)Nc1nncs1 ?
Pf growth 48h: 27%; Pf growth 96h: 16%; Shiga inhibitor: 33; Cycloheximide cs: 18*; NS1 inh: -2%

What do the screens show for `Cc1cccc(-c2cnn(-c3cccc([N+](=O)[O-])c3)c2N)c1`?
Pf growth 48h: 40%; Pf growth 96h: 96%; Shiga inhibitor: 36; Cycloheximide cs: 22*; NS1 inh: -2%

Results for CCOC(=O)C(NC(=O)C1C(C)N1S(=O)(=O)c1ccc(C)cc1)C(=O)OCC (stereo unspecified) ?
Pf growth 48h: 83%; Pf growth 96h: 38%; Shiga inhibitor: 15; Cycloheximide cs: -2; NS1 inh: 13%

How did CCOC(=O)C1=C(CSc2nc3c(cc2C#N)CN(C)CC3)OC(N)=C(C#N)C1c1ccccc1 (stereo unspecified) do in these assays?
Pf growth 48h: inconclusive; Pf growth 96h: -27%[5.75 µM]; Shiga inhibitor: -1; Cycloheximide cs: -2; NS1 inh: 9%

Results for CCN(Cc1ccccc1)C(=O)CCS(=O)(=O)c1ccc2c(c1)CCN2C(C)=O ?
Pf growth 48h: -13%; Pf growth 96h: inconclusive; Shiga inhibitor: -2; Cycloheximide cs: -1; NS1 inh: 7%

Results for COc1cccc(NC(=O)CSC2=C(C#N)C(c3ccco3)C3=C(CCCC3=O)N2)c1 (stereo unspecified) ?
Pf growth 48h: -21%; Pf growth 96h: 134%; Shiga inhibitor: 92*; Cycloheximide cs: 36*; NS1 inh: -4%

What do the screens show for `O=C(CSc1ncn[nH]1)NCCC(c1ccccc1)c1ccccc1`?
Pf growth 48h: inconclusive; Pf growth 96h: 10µM*; Shiga inhibitor: -10; Cycloheximide cs: -3; NS1 inh: -1%

Results for COc1ccc(S(=O)(=O)N2CCCC(C(=O)NCC3CCCO3)C2)cc1C (stereo unspecified) ?
Pf growth 48h: -14%; Pf growth 96h: 0%; Shiga inhibitor: -11; Cycloheximide cs: 5; NS1 inh: 15%

How did O=[N+]([O-])c1cc([N+](=O)[O-])c2c(=Nc3ccccc3)n(-c3ccccc3)n(O)c2c1 do in these assays?
Pf growth 48h: inconclusive; Pf growth 96h: 0%; Shiga inhibitor: 29; Cycloheximide cs: 9

How did COc1ccc(CNCc2ccc(OC)c3ccccc23)cc1 do in these assays?
Pf growth 48h: 1%; Pf growth 96h: 2.3µM*; Shiga inhibitor: -8; Cycloheximide cs: -2; NS1 inh: 3%

How did CC(C)c1nnc(SCC(=O)N2CCN(C(=O)c3ccco3)CC2)n1N do in these assays?
Pf growth 48h: -3%; Pf growth 96h: 12%; Shiga inhibitor: 4; Cycloheximide cs: -2

What do the screens show for `N#CC1=C(N)C(C#N)(C#N)C2(CCC3(CC2)OCCO3)C2CC3(CC=C12)OCCO3` (stereo unspecified)?
Pf growth 48h: inconclusive; Pf growth 96h: -23%; Shiga inhibitor: 8; Cycloheximide cs: -3; NS1 inh: -11%

What do the screens show for `CCOc1ccc(NC(=O)C2=C(C)NC(=S)NC2c2ccc(O)c(OC)c2)cc1` (stereo unspecified)?
Pf growth 48h: -2%; Pf growth 96h: 29%; Shiga inhibitor: -8; Cycloheximide cs: -1; NS1 inh: 2%

How did Cc1cn(S(=O)(=O)c2ccc(Br)c3ccccc23)cn1 do in these assays?
Pf growth 48h: -4%; Pf growth 96h: 4%; Shiga inhibitor: -5; Cycloheximide cs: -2; NS1 inh: 13%

How did CCOCCCNS(=O)(=O)c1ccc(NC(=O)N2c3ccccc3Sc3ccccc32)cc1 do in these assays?
Pf growth 48h: inconclusive; Pf growth 96h: 12µM*; Shiga inhibitor: -9; Cycloheximide cs: 3; NS1 inh: 7%
